Sampled rows, rich in hits. Any-hit rate of the full collection: about 1.1%.
HUVEC tox IL1B: toxic to HUVEC cells under IL-1B stimulation; HUVEC cell count loss, Hoechst imaging, IL-1B stimulated; cell count reduction, % at 2 µM; 0.41% of 94,000 active; AID 845;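 active = cell count reduction more than 3 SD above the screen-wide mean, cut at about 70% in these data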;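 note: normalized per plate to untreated control cells as the no-loss baseline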
IL1B NFkB inh: blocks IL-1B driven NFkB nuclear translocation in HUVEC cells. HUVEC IL-1B NFkB p65 nuclear translocation imaging. inhibition, % at 2 µM. 0.43% of 94,000 active;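 active = inhibition above about 30% together with a positive call from visual inspection of the well image, limit read from the data; inconclusive = inhibition above a set limit but visual check negative; inactive = inhibition not above a set limit, visual check negative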;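 note: nuclear over cytoplasmic p65 intensity ratio measured by imaging; 0% = IL-1B stimulated DMSO wells and 100% = unstimulated DMSO wells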
sEH inh: inhibitors of human soluble epoxide hydrolase; 0.34% of 91,000 active; inhibition, % at 2 µM; AID 707; P34913; recombinant human sEH enzymatic activity assay; in the data active = inhibition above about 80%
Target sequence (P34913 whole entry, looked up): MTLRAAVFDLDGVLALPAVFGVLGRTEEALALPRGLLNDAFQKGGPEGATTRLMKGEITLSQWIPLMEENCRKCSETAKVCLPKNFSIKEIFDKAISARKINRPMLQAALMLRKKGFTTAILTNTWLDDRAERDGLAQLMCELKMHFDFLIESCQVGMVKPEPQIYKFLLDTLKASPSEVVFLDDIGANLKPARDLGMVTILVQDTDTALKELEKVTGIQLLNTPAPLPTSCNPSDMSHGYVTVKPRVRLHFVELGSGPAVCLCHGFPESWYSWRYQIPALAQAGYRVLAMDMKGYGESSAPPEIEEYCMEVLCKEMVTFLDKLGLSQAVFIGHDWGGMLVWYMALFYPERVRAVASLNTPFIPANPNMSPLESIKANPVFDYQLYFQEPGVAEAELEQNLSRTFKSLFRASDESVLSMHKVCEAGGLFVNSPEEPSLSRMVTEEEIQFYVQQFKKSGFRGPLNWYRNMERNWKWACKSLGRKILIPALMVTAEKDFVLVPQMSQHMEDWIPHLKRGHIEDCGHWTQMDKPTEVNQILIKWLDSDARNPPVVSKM
NFkB transloc pot: enhances IL-1B driven NFkB nuclear translocation. 0.3% of 94,000 active. activation, % at 2 µM. HUVEC IL-1B NFkB p65 nuclear translocation imaging. AID 819;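 active = activation above 40%, about the mean plus 3 SD, also judged a hit on visual image review; inconclusive = activation above 40% but not a hit on visual review; inactive = activation not above 40% and no visual hit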;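 note: percent activation is computed from the nuclear over cytoplasmic p65 intensity ratio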
sEH act: soluble epoxide hydrolase (human) activation | P34913 | purified human sEH enzymatic activity, activator screen | activation, % at 2 µM | 0.04% of 91,000 active | AID 717; in the data active = activation above about 37%
Numbers without * were called inactive; ? = inconclusive; / = no result given.

SMILES	HUVEC tox IL1B	IL1B NFkB inh	sEH inh	NFkB transloc pot	sEH act
COc1ccc(N2CCN(C(CNS(=O)(=O)c3cc(F)ccc3F)c3cccnc3)CC2)cc1 (centres undefined)	25	8	-8	-8	9
COc1ccccc1NC(=O)N1CCC(c2nc3cc(C)c(C)cc3[nH]2)CC1	5	1	3	-1	-3
CN(NC(=O)c1cccc(Cl)c1)c1nc(-c2ccccc2)nnc1C(F)(F)F	0	1	-1	-1	-2
CCOC(=O)c1ccc(S(=O)(=O)N2CCN(CC(=O)NC(=O)NC3CCCCC3)CC2)cc1	-12	5	-1	-5	0
O=C(O)CCCCCNS(=O)(=O)c1ccc(Cl)cc1	-83	47*	7	-47	-5
CCN(CC)C(=O)C1CCCN(c2ccc([N+](=O)[O-])cc2/C=N/NC(=O)c2cccc(Br)c2)C1 (centres undefined)	8	-2	8	2	-6
COc1ccc(OC)c(NC(=O)C2C3CCC(O3)C2C(=O)O)c1 (centres undefined)	-37	3	11	-3	-11
Cc1ccc(C2NNC(=O)C2NC(=O)c2ccccc2)cc1 (centres undefined)	0	8	9	-8	-8
CC(C)C12CN3CC(C(C)C)(CN(C1)C3c1ccccc1)C2O (centres undefined)	-13	-14	-40	14	39*
CC(C)CC(c1nnnn1Cc1ccccc1)N1CCC(C(N)=O)CC1 (centres undefined)	-2	-58	-6	58*	6
CCCCCCC(=O)N(O)C1CC(=O)N(c2ccc(Br)cc2)C1=O (centres undefined)	12	-48	2	48*	-4
Cc1ccccc1C(=O)Nc1ccccc1-n1cccc1	0	-40	1	40*	0
Cc1nn(C)c(C)c1/C=N/N=C1\CCC2C3CCc4cc(O)ccc4C3CCC12C (centres undefined)	20	?	-12	-70	15
C=C(C)C(=O)OC1(C(F)(F)F)Oc2cc(C)ccc2NC1=O (centres undefined)	0	-4	-41	4	41*
O=C(NCCN1CCOCC1)C1CCN(c2nc3ccccc3o2)CC1	23	9	/	-9	/
COc1ccccc1-c1cc(C(F)(F)F)n2ncc(S(=O)(=O)c3ccccc3)c2n1	-11	-3	-26	3	28
Cc1nc2ncnn2c(C)c1CCC(=O)N1CCOCC1	-4	1	13	-1	-12
O=C(/C=C/c1cccs1)c1ccc(Br)cc1	-21	-107	7	107*	-4
Cc1[nH]c2ccccc2c1Cc1n[nH]c(=S)o1	13	-46	/	46*	/
O=C(OCCN1C(=O)c2ccccc2C1=O)c1cc2ccccc2o1	-15	-45	-9	45*	10
COC(=O)c1ccc(CNC(=O)/C=C/c2cc([N+](=O)[O-])ccc2OC(F)F)cc1	-12	-15	57	15	-57
CCOC(=O)N1CCN(c2nc(C)c3c(n2)CC(C)CC3=O)CC1 (centres undefined)	-4	-40	-16	40*	17
O=C(Nc1cccc2cccnc12)c1cccnc1	-4	-30	5	30	-4
Cc1ccc(NC(=S)NCC2CCCO2)cc1 (centres undefined)	-1	-11	21	11	-25
CCSc1nc(C)c(CC)c(C)c1C(N)=O	-1	34*	-12	-34	19
SMILES	HUVEC tox IL1B	IL1B NFkB inh	sEH inh	NFkB transloc pot	sEH act
Cc1cccc2c1[nH]c1nc(N/N=C\c3ccco3)nnc12	-25	0	-2	0	-1
Cc1ccc(CSCCNC(=O)CCSc2ccccc2)cc1	4	4	66	-4	-65
COc1ccccc1NC(=O)CSc1nnnn1-c1ccc(C)cc1	-19	-41	-2	41*	8
CCCCOC(=O)C1=C(C)Nc2nnnn2C1c1ccccc1Cl (centres undefined)	-5	-4	6	4	-8
Cn1cc(/C=N/n2cnc3scc(-c4ccc(Cl)cc4)c3c2=O)c2ccccc21	57	37*	9	-37	-10
Cc1cccc(OCC(=O)Nc2ccc(N3CCN(C(=O)c4ccco4)CC3)cc2)c1	-6	6	26	-6	-23
CC(=O)N1CCc2cc(S(=O)(=O)CCC(=O)N3CCN(C(=O)c4ccco4)CC3)ccc21	86*	-6	5	6	-6
COc1cccc(Nc2nc(=O)[nH]nc2C)c1	83*	18	-8	-18	6
O=C(NC1CCCCC1)N1CCN(c2ncccn2)CC1	-12	-17	29	17	-29
CCc1nnc(NC(=O)c2cccnc2)s1	8	-147	-5	147*	-1
Cc1noc(C)c1S(=O)(=O)N1CCCC(C(=O)NCCC2=CCCCC2)C1 (centres undefined)	17	2	71	-2	-70
N#Cc1cc([N+](=O)[O-])ccc1Oc1cccc(/C=N/NC(=O)c2cccc(Cl)c2)c1	22	-17	36	17	-35
O=C(COc1ccccc1CNCc1ccccc1)Nc1ccccc1	1	-1	-6	1	7

Screens: PubChem BioAssay, Columbia University Molecular Screening Center
